# CF NFkB inh: inhibitors of cystic fibrosis induced NF-kB; KKLEB NF-kB-GFP reporter, PAF-induced, GFP fluorescence overnight; inhibition, % at 5 µM; actives 0.86% (n = 360,000);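 active = at least 50% inhibition at 5 µM, scaled per plate between neutral and stimulator controls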;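 also: PAF is a Pseudomonas aeruginosa culture filtrate used as stimulus; plate controls were PAF-stimulated DMSO wells for no effect and unstimulated DMSO wells for full effect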
# KKLEB cytotox: counter-screen for CF NF-kB inhibitors: cytotoxicity; KKLEB CF airway cells viability, ATPlite luminescence, overnight; active compounds read low; cells stimulated with P. aeruginosa culture filtrate; activity change (cytotoxicity), % at 5 µM; actives 0.36% (n = 360,000); AID 602141;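 active = corrected activity change at or below -50% at 5 µM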
# TROY NFkB inh: blocks TROY-dependent signaling in reporter cells | inhibition, % at 10 µM | Q293 LMP1-TROYcd NF-kB luciferase reporter, 4 h | actives 0.98% (n = 360,000);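 active = compounds whose plate-normalised and pattern-corrected inhibition of the luciferase reporter signal at the single screening dose is 50% or more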
# TWEAK Fn14 block: blocks TWEAK-Fn14 interaction in a reporter cell assay; TWEAK-stimulated Fn14 reporter cells, luciferase luminescence, 8 h; inhibition, % at 10 µM; AID 1159606; actives 2% (n = 360,000); in the data active = inhibition above about 50%
# HIF-2a block: HIF-2a inhibition. 786-0 RCC cells HIF-2a reporter, luciferase luminescence, overnight. actives 0.72% (n = 360,000). inhibition, % at 18.8 µM. AID 624352;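 active = inhibition of the luminescence signal of 40% or more relative to plate controls, in a single-dose primary screen at 18.75 µM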
# Peg3 prom inh-1: Peg3 promoter activity inhibition. HeLa PEG-Prom luciferase reporter, luminescence, overnight. inhibition, % at 20 µM. AID 588405. actives 1.7% (n = 360,000);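 active = inhibition of at least 50% at 20 µM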
# Peg3 prom inh-2: Peg3 promoter inhibition confirmation; shares compounds with Peg3 prom inh-1; HeLa PEG-Prom luciferase reporter, luminescence, overnight; inhibition, % at 20 µM; actives 84% (n = 1,300); AID 602417;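 active = at 20 µM dose, 40% or more inhibition averaged across four replicates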
# CF NFkB conf: CF NF-kB inhibition confirmation, single concentration; AID 602472; actives 64% (n = 1,300); shares compounds with CF NFkB inh; inhibition, % at 5 µM; KKLEB CF airway cells, PAF-induced NF-kB-GFP fluorescence, overnight; in the data active = inhibition above about 40%;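 also: stimulus PAF is a Pseudomonas aeruginosa filtrate and not platelet activating factor; plate controls were DMSO wells with stimulus for no effect and unstimulated DMSO wells for full effect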
# Mdm2 MdmX conf: confirmation of inhibitors of human Mdm2/MdmX interaction, set 2 | shares compounds with HIF-2a block | SaOS-2 split-luciferase Mdm2/MdmX complementation, luminescence | inhibition, % at 8 µM | actives 99% (n = 740) | AID 504601;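 active = mean inhibition of the luminescence signal across two replicates at or above 26 percent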
# HIF-2a conf: HIF-2a inhibition, single concentration confirmation; AID 651580; shares compounds with HIF-2a block; actives 56% (n = 1,800); inhibition, % at 18.8 µM; 786-0 RCC cells, HIF-2a luciferase reporter luminescence, overnight;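 active = mean inhibition across four replicates of at least 40 percent at the single tested concentration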
# HIF-1a counter: HIF-1a inhibition counter-screen for HIF-2a hits; inhibition, % at 18.8 µM; MiaPaCa-2 HIF-1a luciferase reporter, desferoxamine, overnight; actives 72% (n = 1,800); shares compounds with HIF-2a block;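 active = mean inhibition of the reporter signal across four replicates at the single tested dose of 50% or more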
# * marks the source's active call; other numbers are inactive results; . = no result given. Most compounds without a hit are left out; they make up all but 4% or so of the library.
SMILES,CF NFkB inh,KKLEB cytotox,TROY NFkB inh,TWEAK Fn14 block,HIF-2a block,Peg3 prom inh-1,Peg3 prom inh-2,HIF-2a conf,HIF-1a counter,others
COc1cc(/C=N/O)ccc1OCc1ccc(C(=O)O)cc1,6,-11,-50,17,89*,86*,69*,90*,-74,
O=C1c2ccccc2C(c2nnnn2-c2ccc3ccccc3c2)N1C1CC1 (configuration not stated),.,.,4,1,-6,.,.,.,.,
Cc1nonc1NC(=O)CSc1nc(CCC2CCCC2)nc2ccccc12,35,-29,3,46,26,22,.,.,.,
O=c1c2ccccc2oc2cc(C#CC3(O)CCCCC3)ccc12,4,-42,87*,101*,44*,60*,59*,73*,97*,
CCOC(=O)c1c(O)c2cc(Cl)ccc2n(CC)c1=O,15,-6,2,9,16,18,.,.,.,
COC(=O)c1ccccc1C(=O)N1CCOCCN(C(=O)c2ccccc2C(=O)OC)CCOCC1,3,-6,-1,11,9,-1,.,.,.,
Cc1ccnc(NS(=O)(=O)c2ccc(NC(=O)c3ccc([N+](=O)[O-])s3)cc2)n1,15,3,9,-13,10,22,.,.,.,
CC1=NN(c2nc3ccccc3[nH]2)C(=O)/C1=C/N(C)C,-6,-2,4,31,-41,-53,.,.,.,
N/C(=N\OC(=O)c1ccc([N+](=O)[O-])cc1Cl)c1ccccn1,-25,-30,67*,94*,41*,50*,21,28,62*,
Cc1ccc(N(Cc2cc(=O)[nH]c3ccccc23)C(=O)CCl)c(C)c1,42,-15,-4,63*,19,71*,76*,.,.,Mdm2 MdmX conf=101*
N#CC(C#N)=C1C=CC=CN1/C(=C\c1ccco1)C(=O)c1ccc(Br)cc1,79*,-46,78*,92*,92*,111*,98*,98*,105*,CF NFkB conf=24
Cc1nc2cc(-c3ccccc3)sc2c(=O)n1N,-12,-6,79*,95*,75*,90*,79*,88*,77*,
Cn1c(=O)c2[nH]c(C3CC=CCC3)nc2n(C)c1=O (configuration not stated),-7,15,7,47,1,8,.,.,.,
O=C(/C=C/c1cc(Br)ccc1O)c1ccco1,94*,-2,33,62*,94*,107*,99*,46*,102*,
O=[N+]([O-])c1ccc(Oc2ccc(F)cc2)c2ccncc12,59*,-24,42,43,39,21,.,.,.,CF NFkB conf=63*
Cc1ccc(S(=O)(=O)n2nc(OC(=O)c3c(-c4ccccc4Cl)noc3C)cc2N)cc1,27,-5,39,12,17,17,.,.,.,
CC(CCc1ccccc1)NC(=O)COC(=O)c1ccc(S(C)(=O)=O)c([N+](=O)[O-])c1 (configuration not stated),91*,-64*,70*,71*,50*,102*,97*,38,97*,Mdm2 MdmX conf=102*
COC(=O)c1c(C)[nH]c(C(=O)OCC(=O)NC(C)(C)C)c1C,-1,17,-11,24,-20,-12,.,.,.,
CC(C)C[C@@H](CN1C(N)=NC[C@@H]1C)NC(=O)CC12CC3CC(CC(C3)C1)C2,2,-6,0,10,6,-8,.,.,.,
Oc1ccc(Cl)cc1N=Cc1sc2ccccc2c1Cl,-7,11,21,26,-14,-10,.,.,.,
O=C(CSc1nc2ccccc2[nH]1)NC1CCCc2ccccc21 (configuration not stated),6,-7,-4,21,5,4,.,.,.,
CCN(CCCc1ccccc1)CCCc1ccccc1,54*,32,-10,-6,-11,-10,.,.,.,CF NFkB conf=4
CC(C)(C)C(=O)Nc1ccc(NC(=O)c2ccco2)nc1,-3,-31,85*,104*,90*,108*,92*,96*,96*,Mdm2 MdmX conf=98*
CCOc1ccc(NC(=O)C2CCCN2C(=O)NC2CCCCC2)cc1 (configuration not stated),-6,1,-4,26,11,8,.,.,.,
O=C(c1ccc(Cl)cc1)N1CCCCC(Sc2nnc(-c3ccc4c(c3)OCO4)o2)C1=O (configuration not stated),-6,-10,58*,98*,64*,54*,58*,83*,68*,
SMILES,CF NFkB inh,KKLEB cytotox,TROY NFkB inh,TWEAK Fn14 block,HIF-2a block,Peg3 prom inh-1,Peg3 prom inh-2,HIF-2a conf,HIF-1a counter,others
O=C(NC1CCCCC1)C(c1cccnc1)N(C(=O)CCl)c1cccc(Cl)c1 (configuration not stated),54*,-63*,9,44,62*,106*,99*,98*,106*,Mdm2 MdmX conf=103*
CCCn1c(SCC(=O)Nc2cccc(NC(C)=O)c2)nnc1C(C)C,11,-2,15,-2,20,9,.,.,.,
CN(C)CCCN(C(=O)c1ccc(S(=O)(=O)N2CCc3ccccc3C2)cc1)c1nc2ccc(F)cc2s1,-20,-38,0,-208,73*,104*,92*,15,103*,
CC1CN(C(=O)c2c([N+](=O)[O-])cnn2C)CC(C)O1 (configuration not stated),-5,14,-1,1,0,11,.,.,.,
COC(=O)Cc1[nH]n(-c2nc3ccccc3s2)c(=O)c1C(C)=Nc1ccc(C)cc1,4,8,82*,91*,87*,91*,94*,92*,102*,
O=C1NC(=O)c2cc(Br)cc3cccc1c23,-127,11,-2,-68,4,-22,.,.,.,
CCc1ccc(/C=C2\SC(=S)N(CCCC(=O)Nc3ccccn3)C2=O)cc1,3,-2,72*,41,96*,82*,80*,.,.,Mdm2 MdmX conf=95*
CCCCCCn1ccc(=N)cc1,-2,2,22,39,19,7,.,.,.,
CC(=O)N1CCCC(c2cc(C(=O)Nc3ccccc3)no2)C1 (configuration not stated),-26,-8,80*,101*,72*,65*,73*,82*,60*,
O=Nc1c(O)ccc2cc(S(=O)(=O)O)ccc12,14,-5,-13,22,76*,62*,68*,82*,12,
O=C(NCCCn1ccnc1)/C(=C\c1cccnc1)NC(=O)c1cccc(Br)c1,2,9,-11,3,10,39,.,.,.,

# From PubChem
